Source: PubChem BioAssay AID651593 (National Center for Advancing Translational Sciences (NCATS), 2012)
About 860 (78%) of roughly 1,100 compounds were called active. About 19% were inconclusive and are not listed. Calls follow the shape of the dose curve; as a rule, active = well fitted activation curve with a large enough effect; inconclusive = small, poorly fitted or top-dose-only effect; inactive = flat fitted curve, though single readings scatter. The set was probably picked from earlier hits. Some of the results follow.

Test: qHTS of Nrf2 Activators: Hit Validation in Primary Assay; also: nearly all actives have a fitted effect of over 70% in size
Details: Nrf2/ARE reporter cell assay; Potency: activation; series mostly up to 46.1 µM
How it was run: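 Luminescence from Steady-Glo lysis reagent, read after 30 min, reported ARE-luciferase activity in AREc32_fluc stable cells. Compounds were tested at several concentrations, incubated 24 h at 37 °C with 5% CO2 following overnight seeding.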
Potency is read from the fitted curve at half-maximal effect.

Potency, active:
CCN1C(=O)/C(=C\c2ccco2)C(C(=O)OC)=C1C 3.26 µM, O=C(c1ccc(S(=O)(=O)Cc2ccccc2Cl)c([N+](=O)[O-])c1)N1CCOCC1 18.4 µM, O=[N+]([O-])c1cccc(-c2cnc3ccccc3n2)c1 6.51 µM, COc1ccc(Cl)cc1NC(=O)c1cc(-c2ccco2)on1 2.59 µM, O=C1N/C(=C\c2ccsc2)C(=O)N1Cc1ccc(F)cc1 1.64 µM, Fc1cccc2sc(Nc3nc4ccccc4s3)nc12 2.31 µM, O=c1[nH]c(O)c(/C=C2\C=Nc3ccc(Br)cc32)[nH]1 8.2 µM, Cc1ccccc1OCC(=O)Nc1ccccc1CO 6.51 µM, O=C(COCc1cc(-c2cccs2)on1)Nc1cc(Cl)ccc1O 2.31 µM, CSc1nnc(-c2ccco2)c(-c2ccco2)n1 11.6 µM, Cc1csc2c(=O)sc(NC(=O)c3ccc(F)cc3Cl)nc12 2.59 µM, COc1ccc(NC(=O)CSc2ccc(-c3ccco3)nn2)cc1OC 5.17 µM, O=C(CSc1nccc(-c2cccs2)n1)Nc1cccc(Cl)c1Cl 2.31 µM, CSc1nc2sc3c(c2c(=O)n1C)CCC(C)C3 (configuration not stated) 18.4 µM, CC(C)(C)/C(O)=C/c1nc2cc(Cl)ccc2oc1=O 13 µM, Cc1csc(NC(=S)NC(=O)c2ccccc2)n1 11.6 µM, Cc1ccccc1C(=O)Nc1nc2c(C)csc2c(=O)s1 2.91 µM, O=C1C(Cl)=C(N2CCN(c3ccccc3[N+](=O)[O-])CC2)C(=O)c2ccccc21 3.66 µM, O=C(/C=C/c1ccccc1[N+](=O)[O-])N1CCc2ccccc2C1 20.6 µM, CN(C)CCN(C(=O)/C=C/c1cccs1)c1nc2c(F)cc(F)cc2s1 2.91 µM, Cc1ccc(NC(=O)/C=C/c2ccc([N+](=O)[O-])s2)cc1 2.31 µM, CC1CCc2c(cc(-c3ccccc3)n2-c2ccc(C(=O)NC(C)C)cc2)C1 (configuration not stated) 23.1 µM, O=C(NC(=S)Nc1cc([N+](=O)[O-])ccc1Cl)c1ccccc1 2.31 µM, Clc1cccc(Cl)c1/C=N\Nc1nccs1 9.2 µM, Cc1[nH]c2ccccc2c1N=Nc1ccccc1C(=O)O 2.59 µM, Cc1ccc([N+](=O)[O-])cc1NC(=O)c1ccc(C(C)(C)C)cc1 4.61 µM, Fc1cccc(Cc2c(-c3ccco3)nc3ccc(Br)cn23)c1 20.6 µM, C(=Cc1cnnc2ccccc12)c1ccccc1 2.91 µM, Clc1ccsc1-c1csc(-c2cccnc2)n1 2.06 µM, O=C(NC1CCCCC1)N(c1ccccc1)c1nnc(-c2cccc([N+](=O)[O-])c2)s1 7.31 µM, CC(=O)c1cc2c(cc1NC(=O)c1ccco1)OCCO2 3.66 µM, CC(C)c1ccc(NC(=O)c2cc(Br)ccc2Br)cc1 5.8 µM, O=C(N/N=C/c1ccsc1)c1ccc2ccccc2n1 16.4 µM, Cn1c(SCC(=O)N/N=C/C=C\c2ccccc2[N+](=O)[O-])nc2ccccc21 0.366 µM, CCC(CC)c1nnc(NC(=O)/C=C/c2ccco2)s1 1.46 µM, COc1ccc(Cl)cc1NC(=O)c1cc(C)no1 10.3 µM, O=C(Nc1cnc2ccccc2c1)c1ccco1 2.91 µM, CNC(=O)C1CCN(S(=O)(=O)c2c(C)noc2/C=C/c2ccccc2F)CC1 9.2 µM, Cc1ccc2[nH]c(=O)c3cc(C(=O)N(C)Cc4ccco4)sc3c2c1 11.6 µM, O=C(N/N=C\c1ccco1)Nc1cccc(Cl)c1 2.31 µM, Cc1cccc(NC(=S)NC(=O)c2cccs2)n1 8.2 µM, CCc1c(C)sc(NC(=O)c2ccco2)c1C#N 7.31 µM, CCCNC(=O)c1ccc(S(=O)(=O)c2ccc(OC)cc2)c([N+](=O)[O-])c1 3.66 µM, CC(C)=NNc1cnnc2ccc([N+](=O)[O-])cc12 18.4 µM, Cc1ccc(C(=O)N/N=C/c2ccc(-c3ccc(Br)cc3[N+](=O)[O-])o2)o1 5.8 µM, C/C(=N\NC(=S)Nc1cccc(C)c1)c1ccco1 2.31 µM, CCOC(=O)c1sc(NC(=O)c2ccccc2F)c(C(N)=O)c1C 2.31 µM, Cc1nc(Nc2ccccc2F)c2oc3ccccc3c2n1 2.31 µM, O=C(Nc1c(O)c2ccccc2[nH]c1=O)c1ccco1 7.31 µM, CCn1c(=N)n(CC(=O)c2cccc([N+](=O)[O-])c2)c2ccccc21 2.31 µM, N#Cc1c(-c2ccco2)cc(-c2ccccn2)nc1N 2.31 µM, COc1ccccc1Cc1c(-c2ccco2)nc2c3ccccc3ccn12 7.31 µM, c1ccc(-c2nc3c4ccccc4ccn3c2Cc2ccsc2)cc1 5.8 µM, N=c1n(CCN2CCOCC2)c2ccccc2n1CC(=O)c1cccc([N+](=O)[O-])c1 2.91 µM, CCOc1cc(/C=C/c2ccc3cccc([N+](=O)[O-])c3n2)cc(Cl)c1O 0.517 µM, O=c1oc2ccccc2cc1-c1csc(Nc2ccc(O)cc2)n1 4.61 µM, O=C(/C=C/c1ccco1)Nc1cccnc1Cl 1.46 µM, Cc1nc2ccccc2c(=O)n1NCc1cc(Br)cs1 2.59 µM, O=[N+]([O-])c1ccccc1C=CC=NN=Cc1ccccc1O 3.26 µM, O=c1[nH]c(O)c(/C=C2\C=Nc3ccccc32)[nH]1 14.6 µM, CCC/C(=N\NC(=O)c1ccco1)c1ccc(Cl)s1 5.17 µM, Brc1cc(Cc2nnc(-c3ccccc3)o2)c(Br)s1 8.2 µM

Potency, inactive:
COc1cc(/C=C/c2ccc3cccc(O)c3n2)cc(OC)c1OC, C/C(=N\NC(=S)NCC(C)(C)C)c1cc(F)cc(F)c1O, CCCCC1C(=O)N(c2ccccc2)N(c2ccc(O)cc2)C1=O (configuration not stated), CCN(CC)c1ccc2c(c1)oc(=O)c1c(Cl)cc(=O)oc12, O=C(/C=C/c1ccco1)NC(=S)Nc1nc(-c2ccc(Cl)cc2)cs1
